Pf growth 96h: P. falciparum growth inhibition at 96 hour, primary screen for plastid delayed-death inhibitors; P. falciparum luciferase reporter growth, 96 h; hit rate 6.9% among 320,000; Potency, µM (highest dose often 28.7 µM), without a hit: at the highest dose activity change, negative = inhibition, hits mostly inhibitors; further: potency means the concentration at half of the fitted maximal effect
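Cell-based qHTS: luciferase-tagged P. falciparum in erythrocytes (2% hematocrit, 0.05% parasitemia final) incubated with compounds for 96 hours, 37 C, 5% CO2; luciferase detection reagent then added and luminescence measured.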
Pf growth 48h: P. falciparum growth inhibition at 48 hours (one generation); Potency, µM (top dose mostly 28.7 µM), without a hit: at the top dose activity change, negative = inhibition, hits mostly inhibitors; hit rate 5.9% among 310,000; P. falciparum luciferase growth in erythrocytes, 48 h; further: potency means the concentration at half of the fitted maximal effect
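In quantitative HTS format, infected erythrocytes bearing luciferase-reporter parasites were treated for a single generation at 37 C. Luminescence after adding detection reagent served as the growth measure.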
MARV entry inh: Marburg virus entry inhibition | Marburg virus pseudotyped entry inhibition, cell reporter | Potency, µM (highest dose often 37.8 µM), for the others: top-dose activity change, negative = inhibition, usual class: inhibitors | hit rate 1.8% among 300,000 | AID 540276; calls by dose curve; tested in HEK293 cells; further: potency means the concentration at half of the fitted maximal effect
HCV inh: HCV inhibition; Huh7.5.1 HCVcc-Cre infection, luciferase reporter, 44 h; Potency, µM (doses to about 41.8 µM), inactives show at the highest dose activity change, negative = inhibition, usual class: inhibitors; hit rate 3.4% among 340,000; AID 651820; further: potency means the concentration at half of the fitted maximal effect
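Reporter virus HCVcc-Cre (~0.5 moi) infects cells exposed to compound; seeding density 1,000 cells/well with 4 h settling beforehand. Luminescence, 15 sec read, taken 44 h post-infection following a 15 min RT substrate incubation.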
HCMV antiviral: inhibitors of human cytomegalovirus; HFF cells, HCMV-luciferase reporter, 72 h; active compounds read low; activity change, negative = inhibition, % at 57.5 µM; hit rate 4.5% among 410,000; AID 1259415; in the data active means activity change below about -60%; inconclusive means no clear call, values can overlap the other calls; inactive means above about -39%
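Two-dose cell screen: HFF monolayers treated with compounds and infected with luciferase-expressing HCMV at 1 PFU/cell, 72 h at 37C, then lysed for luciferase measurement.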
LASV entry inh: Lassa virus entry inhibition; Lassa virus pseudotype entry inhibition, cell reporter; Potency, µM (series often up to 37.9 µM), for inactives: at the top dose activity change, negative = inhibition, hits mostly inhibitors; hit rate 1.2% among 300,000; AID 540256; calls by dose curve; tested in HEK293 cells; further: potency means the concentration at half of the fitted maximal effect; nearly all actives have a fitted effect of over 50% in size
The depositor's hits bear a star; [ ] = another dose, or the depositor's remark. This is a sample that favours compounds with a hit; in the whole collection about 14% have one here. Unless noted, the call rests on the fitted dose curve; in most records, active means well fitted inhibition curve with a large enough effect; inconclusive means small, poorly fitted or top-dose-only effect, or another doubt; inactive means no such curve, though single readings can be large or run the other way. On the % scale 0 is the no-effect control and ±100 the full control effect.

What do the screens show for `CN(C)c1ccc(-c2nc(-c3cccs3)c(-c3cccs3)[nH]2)cc1`?
MARV entry inh: 4%[46.1 µM]; HCMV antiviral: -1; LASV entry inh: inconclusive

What do the screens show for `O=C(Nc1ccc(N2CCN(Cc3ccccc3)CC2)cc1)c1ncn[nH]1`?
Pf growth 48h: 5.9µM*; MARV entry inh: inconclusive; HCV inh: 8%; HCMV antiviral: -10; LASV entry inh: -19%

Results for CCc1nc(NCc2ccccn2)c2oc3ccccc3c2n1 ?
Pf growth 96h: inconclusive; Pf growth 48h: -22%; MARV entry inh: inconclusive; HCV inh: inconclusive; HCMV antiviral: -63*; LASV entry inh: -24%

How did C=CCn1c(SCc2nc3ccccc3[nH]2)nnc1-c1ccccn1 do in these assays?
Pf growth 96h: 10µM*; Pf growth 48h: -8%; MARV entry inh: 6%; HCV inh: 7%; HCMV antiviral: 13; LASV entry inh: 3%

How did Cc1ccc(C)c(C(C)NC(=S)NCc2ccc(F)cc2)c1 (configuration not stated) do in these assays?
Pf growth 96h: 33%; Pf growth 48h: 3.3µM*; MARV entry inh: inconclusive; HCV inh: inconclusive; HCMV antiviral: -29; LASV entry inh: -16%[46.1 µM]

Results for CS(=O)(=O)c1ccccc1C(=O)Nc1ccccc1Cc1ccccc1 ?
Pf growth 96h: inconclusive; Pf growth 48h: inconclusive; MARV entry inh: 12%[46.1 µM]; HCV inh: inconclusive; HCMV antiviral: 8; LASV entry inh: inconclusive

How did CC1(C)C(=O)CC[C@@]2(C)[C@H]1CC[C@@]1(C)CC3=C(CC[C@@H]12)[C@@]1(C)CCC(=O)C(C)(C)[C@@H]1CC3 do in these assays?
Pf growth 96h: inconclusive; Pf growth 48h: 12µM*; HCV inh: 15%

What do the screens show for `Cc1ccc(CNC(=O)Cc2csc(Nc3nc(=S)[nH]c4ccccc34)n2)cc1`?
Pf growth 96h: 84%; Pf growth 48h: -11%; MARV entry inh: -2%; HCMV antiviral: 51

What do the screens show for `COc1cc(-c2nnc(COC(=O)c3cc(C)nc4ccc(C)cc34)o2)cc(OC)c1OC`?
Pf growth 96h: 15µM*; MARV entry inh: -2%; HCV inh: -1%; HCMV antiviral: 69; LASV entry inh: -2%

How did COc1ccc(CNC(=O)CN2C(=O)NC(C)(c3ccc(C(C)(C)C)cc3)C2=O)cc1 (configuration not stated) do in these assays?
Pf growth 96h: -28%; MARV entry inh: inconclusive; HCV inh: -16%; HCMV antiviral: -37; LASV entry inh: -19%

What do the screens show for `Cc1nc(SCc2nc3c(F)cccc3[nH]2)c2oc3ccccc3c2n1`?
HCMV antiviral: 6

How did O=C1Nc2ccccc2CCC1Sc1nnc(-c2ccc(Cl)cc2)s1 (configuration not stated) do in these assays?
Pf growth 96h: inconclusive; Pf growth 48h: 13µM*; MARV entry inh: -19%; HCV inh: inconclusive; HCMV antiviral: inconclusive; LASV entry inh: -1%

How did Cc1ccc(CSc2nnc(CCCCCNC(=O)OC(C)(C)C)o2)cc1 do in these assays?
Pf growth 96h: -20%; Pf growth 48h: inconclusive; MARV entry inh: inconclusive; HCV inh: inconclusive; HCMV antiviral: -13; LASV entry inh: -28%

What do the screens show for `CC(C)(CNC(=O)c1ccc(S(=O)(=O)Nc2cccc(C(F)(F)F)c2)cc1)N1CCOCC1`?
Pf growth 96h: -4%; Pf growth 48h: inconclusive; HCV inh: -7%; HCMV antiviral: 5

How did Cc1ccc(-c2nn(-c3ccc(F)cc3)c3c2cnc2cc(F)c(F)cc23)cc1 do in these assays?
MARV entry inh: 4%[46.1 µM]; HCMV antiviral: -3; LASV entry inh: -5%[46.1 µM]

What do the screens show for `CCN1CCN(C2=NC(=O)/C(=C/c3ccc(C)o3)S2)CC1`?
Pf growth 96h: 13µM*; Pf growth 48h: -2%; MARV entry inh: 6%; HCV inh: 15%; HCMV antiviral: 17; LASV entry inh: -19%

Results for O=C(NCc1ccc(Cl)cc1)c1cnc2sc(N3CCOCC3)nn2c1=O ?
HCMV antiviral: 3; LASV entry inh: 12%[46.1 µM]

How did CC(C)CNC(=O)C(=O)NCC1CCCN1S(=O)(=O)c1cccs1 (configuration not stated) do in these assays?
Pf growth 96h: 8%; Pf growth 48h: inconclusive; MARV entry inh: 4%; HCV inh: 2%; HCMV antiviral: -33; LASV entry inh: 3%[46.1 µM]

How did CCOc1ccc(-c2cc(C(=O)NCCCN3CCN(CC)CC3)c3ccccc3n2)cc1 do in these assays?
Pf growth 96h: inconclusive; Pf growth 48h: inconclusive; MARV entry inh: inconclusive; HCV inh: 8.9µM*; HCMV antiviral: 57; LASV entry inh: -2%

What do the screens show for `C=CCN(CC=C)C(=S)NC(=O)c1ccc(OC)cc1`?
Pf growth 96h: 27%; Pf growth 48h: inconclusive; MARV entry inh: -19%[46.1 µM]; HCV inh: -17%; HCMV antiviral: inconclusive; LASV entry inh: -3%

What do the screens show for `O=C(Nc1n[nH]c2cc(-c3cc(F)ccc3F)ccc12)C1CC1`?
LASV entry inh: 25µM*

How did CCc1ccc(-c2cc3c(=O)n(CC(=O)N4CCCC4)nc(C)n3n2)cc1 do in these assays?
Pf growth 96h: 0%; Pf growth 48h: 1%; MARV entry inh: 20%[46.1 µM]; HCV inh: 9%; HCMV antiviral: -34; LASV entry inh: 6%[46.1 µM]

What do the screens show for `CCCOc1ccc(CSCCNC(=S)Nc2ccccc2)cc1`?
Pf growth 96h: inconclusive; Pf growth 48h: 13µM*; MARV entry inh: inconclusive; HCV inh: inconclusive; HCMV antiviral: -37; LASV entry inh: inconclusive

Results for CC(C)(C)S(=O)N1Cc2cc(CO)cc(CCO)c2[C@H]1CCO (some centres not stated) ?
HCV inh: 0%; HCMV antiviral: -11

How did CC1CCCCN1C(=O)c1ccccc1NC(=O)c1ccco1 (configuration not stated) do in these assays?
Pf growth 96h: 10µM*; Pf growth 48h: 4%; MARV entry inh: 30%; HCV inh: -13%; HCMV antiviral: 38; LASV entry inh: -2%

How did COc1ccc(C(CNC(=O)c2cccc(S(=O)(=O)Nc3ccc(F)cc3)c2)N2CCCCC2)cc1 (configuration not stated) do in these assays?
HCV inh: 5µM*; HCMV antiviral: -5

How did CCCCn1c(N)c(N(CCOC)C(=O)c2ccc(N3CCCC3=O)cc2)c(=O)[nH]c1=O do in these assays?
Pf growth 96h: 8%; Pf growth 48h: -1%; HCV inh: 3%; HCMV antiviral: -101*

How did CN(C)S(=O)(=O)c1cccc(NC(=S)N/N=C/c2ccco2)c1 do in these assays?
Pf growth 96h: inconclusive; Pf growth 48h: 3.7µM*; HCV inh: -3%; HCMV antiviral: -35

How did CCc1noc(C)c1C(=O)Nc1ccc(Cl)c(S(=O)(=O)N2CCCCC2)c1 do in these assays?
Pf growth 96h: inconclusive; Pf growth 48h: 9.3µM*; MARV entry inh: inconclusive; HCV inh: inconclusive; HCMV antiviral: -35; LASV entry inh: -17%

How did CCN(CC)c1ccc2c(C)c(-c3ccc(N)cc3)c(=O)oc2c1 do in these assays?
Pf growth 96h: inconclusive; Pf growth 48h: inconclusive; MARV entry inh: inconclusive; HCV inh: 8.9µM*; HCMV antiviral: inconclusive; LASV entry inh: 10µM*
